Reference: PubChem BioAssay (Tox21)
The source made the active and inactive calls. Where a call stands in place of a potency, no number is given. The call rests on the fitted dose curve; in most records, active means well fitted cell-killing curve with a large enough effect in the repeat runs; inconclusive means weak or mixed curves, or effect the other way; inactive means flat fitted curve, though single readings scatter.

experiment: qHTS assay to identify small molecule HDAC inhibitors - cell viability counter screen (AID 1259365); settings: HCT-116 viability, CellTiter-Glo ATP luminescence, 2 h; series mostly up to 92.4 µM; further: nearly all actives have a fitted effect of over 50% in size
Text: U.S. Tox21 Program National Center for Advancing Translational Sciences [NCATS] NIH Chemical Genomics Center [NCGC] U.S. Environmental Protection Agency [EPA] National Institutes of Environmental Health Sciences [NIEHS] National Toxicology Program [NTP] U.S. Food and Drug Administration [FDA] Tox21 Assay Overview: Histone deacetylases (HDACs) are a group of epigenetic enzymes that regulate gene expression by histone deacetylation. HDACs are capable of introducing epigenetic modifications and such aberrations contribute to the onset and progression of several human diseases, thus making HDACs a popular therapeutic target. For identifying endogenous class I/II HDAC inhibitors a homogenous, luminogenic HDAC I/II cell based assay was used to measure the relative activity of class I and II HDACs from cells. Wild type HCT-116 cells were used to screen Tox21 compound libraries for identifying class I/II HDAC inhibitors.
Tox21 Assay Protocol Summary: HCT-116 cells were dispensed at 1,500 per well in 5uL of culture medium into white solid bottom 1536-well plates (Greiner Bio-One, Monroe, NC) using a Multidrop Combi (Thermo Scientific, Waltham, MA) dispenser. The assay plates were incubated at 37 C and 5% CO2 for an overnight, and then 23nL of compounds dissolved in DMSO and positive control were transferred using a Pintool station (Wako, San Diego, CA). The assay plates were incubated at 37C and 5% CO2 for 2hr. After compound treatment, 4uL of CellTiter-Glo reagent (Promega Corporation, Madison, WI) was added to each well of the assay plates using Flying Reagent Dispenser (FRD, Aurora Discovery, San Diego, CA) and incubated the assay plates at room temperature for 30min. The luminescence signal was quantified using a ViewLux plate reader (Perkin Elmer, Shelton, CT).
Potency means the concentration at half of the fitted maximal effect.

Row | SMILES | Potency
1 | CCCCCCCCCCCCCCCC[N+](C)(C)Cc1ccccc1 | inactive
2 | O=C(O)CC(O)C(=O)O (stereo not given) | inactive
3 | CCOC(N)=O | inactive
4 | CCN(Cc1c(F)cccc1Cl)c1c([N+](=O)[O-])cc(C(F)(F)F)cc1[N+](=O)[O-] | inactive
5 | O=C1OC2(c3ccccc31)c1cc(Br)c(O)c(Br)c1Oc1c2cc(Br)c(O)c1Br | inactive
6 | CC12CCC(CC1)C(C)(C)O2 | inactive
7 | Cc1cc(=O)oc2cc(O)ccc12 | inactive
8 | F[B-](F)(F)F | inactive
9 | Nc1ccc(S(N)(=O)=O)cc1 | inactive
10 | CC1(C)O[C@@H]2C[C@H]3[C@@H]4CCC5=CC(=O)C=C[C@]5(C)[C@@]4(F)[C@@H](O)C[C@]3(C)[C@]2(C(=O)CO)O1 | inactive
11 | CCCCC1(COC(=O)CCC(=O)O)C(=O)N(c2ccccc2)N(c2ccccc2)C1=O | inactive
12 | Cc1cn([C@H]2C=C[C@@H](CO)O2)c(=O)[nH]c1=O | inactive
13 | Nc1ccc2c(c1)CN1C(=O)c3ccccc3C1=N2 | 11.6 µM (active)
14 | CCCCNC(=O)NS(=O)(=O)c1ccc(C)cc1 | inactive
15 | O=C(O)c1ccccc1 | inactive
16 | CCc1nc(N)nc(N)c1-c1ccc(Cl)cc1 | inactive
17 | CN1[C@@H]2CC(OC(=O)[C@H](CO)c3ccccc3)C[C@H]1[C@@H]1O[C@@H]12 (stereo not given in full) | inactive
18 | CC(=O)C(=O)O | inactive
19 | CCCCCCCC(=O)OCC(COC(=O)CCCCCCC)OC(=O)CCCCCCC | inactive
20 | Cc1cc(C)nc(NS(=O)(=O)c2ccc(N)cc2)n1 | inactive

Row | SMILES | Potency
21 | CN1CCc2cccc3c2[C@H]1Cc1ccc(O)c(O)c1-3 | inactive
22 | CC/C(=C(\c1ccccc1)c1ccc(OCCN(C)C)cc1)c1ccccc1 | inactive
23 | O=c1[nH]cc(F)c(=O)[nH]1 | inactive
24 | CCOc1ccc(NC(C)=O)cc1 | inactive
25 | CC(=O)CCC(=O)O | inactive
26 | O=C1c2c(O)cccc2Cc2cccc(O)c21 | inactive
27 | O=C1NC(=O)C(c2ccccc2)(c2ccccc2)N1 | inactive
28 | NC1CCCCC1 | inactive
29 | C1CCC(C(CC2CCCCN2)C2CCCCC2)CC1 (stereo not given) | inactive
30 | C/C=C/C=C/C(=O)O | inactive
31 | NS(=O)(=O)O | inactive
32 | CCCCOC(=O)c1ccc(O)cc1 | inactive
33 | Nc1ccc(O)c([N+](=O)[O-])c1 | inactive
34 | CCCCCCCCCCCC[N+](C)(C)Cc1ccccc1 | inactive
35 | COc1ccc2c(c1)c(CC(=O)O)c(C)n2C(=O)c1ccc(Cl)cc1 | inactive
36 | Cc1ncc([N+](=O)[O-])n1CCO | inactive
37 | CCCc1cc(=O)[nH]c(=S)[nH]1 | inactive
38 | CNNCc1ccc(C(=O)NC(C)C)cc1 | inactive
39 | Nc1c2c(nc3ccccc13)CCCC2 | inactive
40 | OC[C@H]1O[C@H](O[C@]2(CCl)O[C@H](CCl)[C@@H](O)[C@@H]2O)[C@H](O)[C@@H](O)[C@H]1Cl | inactive
